In PubChem BioAssay one finds composite z-score and z-score data, which are given here for 5 molecules.

Each structure is given as a SMILES string. Activity calls are given as the source filed them. Unless noted, the rule behind the calls is not given here.

Assay [1] relates to Wnt5a (protein binding on small-molecule microarray). Kind of assay: Wnt5a binders on small-molecule microarray, primary screen, biophysical, 635/667 nm fluorescence (AID 1142).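 Note: fluorescence read at 667 nm with signal to noise per printed feature.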 The settings on record: 635 nm fluorescence, higher = more signal.
Assay [2] in a line: cell viability in Huh7 cells, primary screen, cytotoxicity control for HCV replication inhibitor project, CellTiter-Glo luminescence, basal, 48 h (AID 1143).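 Note: Huh7 hepatoma cells carrying a hepatitis C replication reporter with no stimulus; test concentration not given here.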 Particulars: Huh7 HCV replicon, higher = more signal, called active from +8 up or from −8 down. (In general: ATP-based viability assays read luminescence as a measure of living cells.)
Assay [3] can be described thus: P. aeruginosa biofilm formation inhibitors, primary screen, PAO1 strain, BacTiter-Glo luminescence, LB-PBS (AID 1144). The settings on record: 12 h, higher = more signal.
A short description of assay [4]: CREB reporter modulators without forskolin, primary screen, cell-based, PC12, CRE-LacZ reporter, unstimulated (AID 1145). Particulars: no forskolin, luminescence, 4.5 h, higher = more signal, called active from +8 up or from −8 down.
A short description of assay [5]: CREB reporter modulators under forskolin, primary screen, cell-based, PC12, CRE-LacZ reporter, forskolin-stimulated (AID 1146).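 Note: PC12 cells with 6xCRE LacZ reporter stimulated by forskolin 10 µM; beta-galactosidase reporter signal reflecting CREB driven transcription.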 Particulars: luminescence, 4.5 h, higher = more signal, called active from +8 up or from −8 down.
Assay [6] has as its target Streptavidin (Streptomyces avidinii) (UniProt P22629). Briefly: streptavidin binders on small-molecule microarray, primary screen, artefact control for SMM compound annotation, biophysical, 635/667 nm fluorescence (AID 1147).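 Note: signal reflects streptavidin binding to arrayed compounds as a control protein.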 The settings on record: streptavidin binding, higher = more signal.
Assay [7] can be described thus: small-molecule binders of probe aInhba, primary screen, biochemical, small-molecule microarray, 635/667 nm fluorescence (AID 1148).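 Note: score merges 667nm spot fluorescence with signal-to-noise for antibody binding to printed compounds.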 Particulars: higher = more signal.
Assay [8] addresses Torsin-1A (Homo sapiens) (UniProt O14656). Kind of assay: torsin A binders from cell lysate, primary screen, small-molecule microarray, wild-type, 635/667 nm (AID 1149). The settings on record: COS7 hTOR1A-WT lysate, 635 nm fluorescence, higher = more signal.
Assay [9] has the same target. Kind of assay: small-molecule binders of mutant TOR1A in lysate, primary screen, cell lysate, small-molecule microarray, COS7 lysate, 635/667 nm fluorescence (AID 1150).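 Note: score pools 667 nm emission and signal to noise measuring lysate protein binding.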 The settings on record: COS7 hTOR1A mutant lysate, 635 nm fluorescence, higher = more signal.
For assay [10], the system named is Sonic hedgehog protein (Shh). Briefly: small-molecule binders of Shh protein, primary screen, biochemical, small-molecule microarray, 635/667 nm fluorescence (AID 1151).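 Note: Shh protein binding to compounds spotted on small-molecule microarray slides; score combines spot fluorescence intensity with signal-to-noise across triplicate slides.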 The settings on record: small-molecule microarray binding, 635 nm fluorescence; higher = more signal.
The nature of assay [11]: E. coli DRC41 culture turbidity changes, primary screen, E. coli filamentation inducer project, strain DRC41, OD650, 48 h (AID 1152).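 Note: E. coli MC1000 strain DRC41 lacking acrAB efflux pump and sulA.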 Particulars: E. coli DRC41 (acrAB sulA), higher = more signal, called active from +8 up or from −8 down.
Assay [12] can be described thus: small-molecule binders of probe aLefty1, primary screen, biochemical, small-molecule microarray, 635/667 nm fluorescence (AID 1153).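 Note: score merges spot fluorescence with signal-to-noise ratio from the scanned slide images.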 Particulars: higher = more signal.
Assay [13] can be described thus: PSAC antagonists in infected red cells, primary screen, cell-based, P. falciparum Indochina, OD700, 1 h (AID 1154). Particulars: P. falciparum Indochina infected RBC osmotic lysis, higher = more signal, called active from +8 up or from −8 down.
Assay [14] in a line: PSAC antagonists in infected red cells, primary screen, cell-based, P. falciparum Indochina, OD700, 2 h (AID 1155).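 Note: lysis reports solute entry through the parasite surface anion channel PSAC; channel blockers reduce lysis of infected cells.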 The settings on record: P. falciparum Indochina infected erythrocytes, osmotic lysis OD700; higher = more signal, called active from +8 up or from −8 down.
Assay [15] can be described thus: osmotic lysis modulators in infected erythrocytes, primary screen, PSAC antagonist project, cell-based, P. falciparum Indochina, OD700, 3 h (AID 1156). The settings on record: higher = more signal, called active from +8 up or from −8 down.
Assay [16] in a line: PSAC antagonists in infected red cells, primary screen, cell-based, P. falciparum Indochina, OD700, 18 h (AID 1157). Particulars: P. falciparum Indochina infected erythrocytes, osmotic lysis OD700, 18 h; higher = more signal, called active from +8 up or from −8 down.
Assay [17] is described as follows: modulators of S6 phosphorylation in cells, primary screen, cell-based, A549, cytoblot, luminescence, serum-stimulated (AID 1158).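 Note: serum-stimulated A549 lung adenocarcinoma cells; signal is phosphorylated S6 detected by cytoblot immunostaining with HRP secondary.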 Particulars: A549 phospho-S6 cytoblot, 5 h, higher = more signal.
Assay [18] addresses NADPH oxidase 2 (Homo sapiens) (UniProt P04839). Briefly: NOX2-dependent H2O2 signal modulators, primary screen, NOX inhibitor project, cell-based, HEK293-NOX2, PMA-stimulated, Amplex Red fluorescence (AID 1159). Note: test concentration not given here. Particulars: 45 min, higher = more signal, called active from +8 up or from −8 down.
For assay [19], the target named is NADPH oxidase 4 (Homo sapiens) (UniProt Q9NPH5). Briefly: NOX4-dependent H2O2 signal modulators, primary screen, NOX inhibitor project, cell-based, HEK293-NOX4, tetracycline-induced, Amplex Red fluorescence (AID 1160). The settings on record: 45 min, higher = more signal, called active from +8 up or from −8 down.
Chain of NADPH oxidase 4 (Homo sapiens) (Q9NPH5 whole entry, looked up): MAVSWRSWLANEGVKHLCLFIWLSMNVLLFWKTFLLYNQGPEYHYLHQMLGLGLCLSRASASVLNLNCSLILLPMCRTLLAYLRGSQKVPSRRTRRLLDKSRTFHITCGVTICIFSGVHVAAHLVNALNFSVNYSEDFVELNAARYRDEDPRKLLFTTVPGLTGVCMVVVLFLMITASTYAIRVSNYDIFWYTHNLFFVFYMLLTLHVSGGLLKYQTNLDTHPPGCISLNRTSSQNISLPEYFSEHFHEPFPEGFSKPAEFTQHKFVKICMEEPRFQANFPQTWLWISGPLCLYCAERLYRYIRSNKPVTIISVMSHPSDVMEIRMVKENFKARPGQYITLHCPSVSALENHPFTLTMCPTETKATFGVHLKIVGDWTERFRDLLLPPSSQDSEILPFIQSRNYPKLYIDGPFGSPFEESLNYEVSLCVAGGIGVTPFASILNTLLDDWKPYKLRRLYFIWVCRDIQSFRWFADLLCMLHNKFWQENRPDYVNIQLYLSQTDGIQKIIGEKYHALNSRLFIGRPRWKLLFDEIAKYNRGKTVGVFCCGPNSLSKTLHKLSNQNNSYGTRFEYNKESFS
In assay [20] the target is NADPH oxidase 5 (Homo sapiens) (UniProt Q96PH1). Kind of assay: NOX5-dependent H2O2 signal modulators, primary screen, NOX inhibitor project, cell-based, HEK293-NOX5, Amplex Red fluorescence (AID 1161). Particulars: HEK293-NOX5, ionomycin, 45 min, higher = more signal.
Chain of NADPH oxidase 5 (Homo sapiens) (Q96PH1 whole entry, looked up): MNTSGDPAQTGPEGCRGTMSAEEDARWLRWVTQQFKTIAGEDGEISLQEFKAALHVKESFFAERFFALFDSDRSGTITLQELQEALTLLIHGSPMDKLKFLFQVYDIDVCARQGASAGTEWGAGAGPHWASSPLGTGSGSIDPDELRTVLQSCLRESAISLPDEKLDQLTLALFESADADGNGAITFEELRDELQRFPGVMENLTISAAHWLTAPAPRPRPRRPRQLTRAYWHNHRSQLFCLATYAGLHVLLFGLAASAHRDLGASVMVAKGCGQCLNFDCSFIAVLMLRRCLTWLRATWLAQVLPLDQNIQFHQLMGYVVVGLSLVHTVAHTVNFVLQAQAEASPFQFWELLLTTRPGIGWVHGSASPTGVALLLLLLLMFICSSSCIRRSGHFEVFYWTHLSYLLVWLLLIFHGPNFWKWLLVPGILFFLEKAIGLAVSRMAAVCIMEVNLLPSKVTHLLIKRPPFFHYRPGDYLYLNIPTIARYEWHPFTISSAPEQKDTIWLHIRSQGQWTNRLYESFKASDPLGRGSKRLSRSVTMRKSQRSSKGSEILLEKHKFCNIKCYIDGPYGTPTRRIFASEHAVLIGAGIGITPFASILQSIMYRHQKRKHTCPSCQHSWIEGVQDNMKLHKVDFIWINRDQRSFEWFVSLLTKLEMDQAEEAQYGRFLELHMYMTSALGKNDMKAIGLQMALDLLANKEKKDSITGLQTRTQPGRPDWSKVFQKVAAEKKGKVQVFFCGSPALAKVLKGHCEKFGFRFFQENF

Chain of Streptavidin (Streptomyces avidinii) (P22629 whole entry, looked up): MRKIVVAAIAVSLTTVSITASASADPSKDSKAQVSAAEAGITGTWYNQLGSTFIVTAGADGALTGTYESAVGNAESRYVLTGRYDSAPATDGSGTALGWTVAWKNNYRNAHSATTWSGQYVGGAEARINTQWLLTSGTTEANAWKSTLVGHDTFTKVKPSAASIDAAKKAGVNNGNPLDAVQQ
Chain of Torsin-1A (Homo sapiens) (O14656 whole entry, looked up): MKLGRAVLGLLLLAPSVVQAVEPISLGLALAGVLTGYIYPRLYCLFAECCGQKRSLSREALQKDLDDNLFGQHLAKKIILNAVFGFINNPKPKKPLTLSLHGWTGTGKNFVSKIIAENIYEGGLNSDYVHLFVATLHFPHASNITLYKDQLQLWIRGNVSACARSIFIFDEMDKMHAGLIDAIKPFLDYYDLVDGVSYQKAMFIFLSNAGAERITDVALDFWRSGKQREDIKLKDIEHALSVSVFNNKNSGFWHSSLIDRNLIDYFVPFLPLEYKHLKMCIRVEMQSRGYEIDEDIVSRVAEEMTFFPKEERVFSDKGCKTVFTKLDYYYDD
Chain of NADPH oxidase 2 (Homo sapiens) (P04839 whole entry, looked up): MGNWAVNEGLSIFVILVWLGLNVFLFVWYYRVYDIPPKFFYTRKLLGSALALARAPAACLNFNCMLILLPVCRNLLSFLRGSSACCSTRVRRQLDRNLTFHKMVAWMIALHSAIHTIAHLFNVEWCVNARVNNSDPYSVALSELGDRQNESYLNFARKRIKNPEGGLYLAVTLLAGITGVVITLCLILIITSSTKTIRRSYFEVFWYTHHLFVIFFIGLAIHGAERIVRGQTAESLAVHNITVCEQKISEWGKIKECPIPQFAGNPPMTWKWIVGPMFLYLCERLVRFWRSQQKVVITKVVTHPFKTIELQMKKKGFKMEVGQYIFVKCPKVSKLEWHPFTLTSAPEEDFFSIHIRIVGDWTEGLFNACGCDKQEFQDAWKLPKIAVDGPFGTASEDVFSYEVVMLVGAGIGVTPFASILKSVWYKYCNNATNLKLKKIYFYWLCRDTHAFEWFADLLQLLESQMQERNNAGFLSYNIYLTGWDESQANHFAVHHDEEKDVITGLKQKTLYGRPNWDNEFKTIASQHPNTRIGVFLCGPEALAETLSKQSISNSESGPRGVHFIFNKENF

In the case of `COC(=O)[C@H](Cc1ccccc1)N[C@H](/C=C/C1CC1)[C@@H](O)Cc1ccccc1`, the composite z-score in [1] is -0.711; in [6], -0.841; in assay [7], -0.322; in the assay with Torsin-1A (Homo sapiens) [8] it was -0.795; with Torsin-1A (Homo sapiens) [9], -0.533; in assay [10] it was -0.345. Besides, the composite z-score in assay [12] was -0.235. The z-score in [2] is -1.78 (inactive); in assay [3], -0.555 (inactive); in [4], 2.59 (inactive); in assay [5] it was -1.23 (inactive); in assay [11], 1.85 (inactive); in assay [13] it was 0.786 (inactive). Moreover, the z-score in [14] was -0.96 (inactive); in assay [15], -0.868 (inactive); in assay [16], -1.83 (inactive); in assay [17] it was 2.14; in assay [18] it was 0.455 (inactive); in assay [19], 0.0154 (inactive). The z-score in assay [20] is -2.49.
Consider `COC(=O)[C@]1(Cc2ccccc2)N=C(c2ccc(OCCCO)cc2)O[C@@H]1c1ccccc1N=[N+]=[N-]`, for which the composite z-score in assay [1] was 0.501; in assay [6], 0.291; in assay [7], -0.0221; with Torsin-1A (Homo sapiens) [8], -0.0019; with Torsin-1A (Homo sapiens) [9] it was 0.0366; in assay [10], 0.354. In addition, the composite z-score in assay [12] was -0.324. Besides, the z-score was -5.26 (inactive) in assay [2]; -0.441 (inactive) in [3]; 1.34 (inactive) in assay [4]; -1.47 (inactive) in assay [5]; -1.19 (inactive) in assay [11]; 28 (active) in assay [13]. Further, the z-score is 24.7 (active) in assay [14]; 0.883 (inactive) in assay [15]; 4.33 (inactive) in [16]; 0.483 in assay [17]; -0.936 (inactive) in assay [18]; 1.14 (inactive) in assay [19]. The z-score in assay [20] was 0.0948.
Take `O=C(NC1CC1)[C@@H]1c2ccccc2C(=O)N(C2Cc3ccccc3C2)[C@H]1c1ccc(CO)cc1`: the composite z-score was 0.336 in [1]; -0.286 in assay [6]; 0.116 in assay [7]; 0.795 with Torsin-1A (Homo sapiens) [8]; 1.28 with Torsin-1A (Homo sapiens) [9]; 1.05 in assay [10]. In addition, the composite z-score in assay [12] is -0.0377. Further, the z-score is 0.192 (inactive) in assay [2]; -0.994 (inactive) in [3]; 0.854 (inactive) in [4]; -0.987 (inactive) in assay [5]; 0.412 (inactive) in assay [11]; 2.06 (inactive) in assay [13]. Moreover, the z-score in [14] is 0.208 (inactive); in [15], 0.531 (inactive); in assay [16] it was -0.112 (inactive); in [17] it was -0.153; in [18] it was 0.0375 (inactive); in assay [19], 0.108 (inactive). In addition, the z-score in [20] was -0.717.
In the case of `COc1ccc(CCNC(=O)[C@@]2(C)c3ccccc3C(=O)N(c3ccc(C)cn3)[C@H]2c2ccc(CO)cc2)cc1`, the composite z-score in assay [1] was -0.49; in [6], -0.712; in [7] it was -0.183; with Torsin-1A (Homo sapiens) [8] it was -2.16; with Torsin-1A (Homo sapiens) [9] it was -1.44; in [10], -0.797. For the same molecule, the composite z-score in assay [12] is -0.0378. The z-score in assay [2] was -0.998 (inactive); in assay [3], -0.604 (inactive); in assay [4], -0.0888 (inactive); in [5] it was -0.371 (inactive); in assay [11], -0.246 (inactive); in assay [13], 2.01 (inactive). For the same molecule, the z-score in [14] was -0.1 (inactive); in assay [15] it was 0.825 (inactive); in [16], 0.156 (inactive); in assay [17], -0.0316; in assay [18] it was -0.911 (inactive); in assay [19], -0.78 (inactive). The z-score in [20] is -1.81.
For `COc1ccc(NN2C(C(O)c3ccc(N(C)C)cc3)C=CC3C(=O)N(C4CCCCC4)C(=O)C32)cc1` (stereo not given), the composite z-score in assay [1] was determined as 0.66; in assay [6] it was 1.46; in assay [7], 0.346; with Torsin-1A (Homo sapiens) [8] it was 0.0944; in the assay with Torsin-1A (Homo sapiens) [9], 1.11; in assay [10], 0.0202. Also, the composite z-score in [12] came out at 0.384. In addition, the z-score was -0.759 (inactive) in [2]; -0.805 (inactive) in assay [3]; -0.583 (inactive) in assay [4]; -0.249 (inactive) in assay [5]; -0.446 (inactive) in [11]; 5.03 (inactive) in assay [13]. For the same molecule, the z-score in assay [14] was 0.589 (inactive); in assay [15] it was 0.193 (inactive); in assay [16], 0.484 (inactive); in assay [17], -0.25; in assay [18], -0.759 (inactive); in assay [19] it was -3.43 (inactive). The same molecule had a z-score in assay [20] of -2.98.
